Screening data: PubChem, Sanford-Burnham Center for Chemical Genomics
Compounds with a hit are over-represented: about 3% of the library has one in this group of screens.
SENP8 block-1 – blocks the human protease SENP8; 330,000 tested, 1.2% active; inhibition, % at 10 µM; AID 2540; purified SENP8, Z-RLRGG-aminoluciferin cleavage, luminescence; Q96LD8; in the data active = inhibition above about 50%
Target sequence (Q96LD8 whole entry, looked up): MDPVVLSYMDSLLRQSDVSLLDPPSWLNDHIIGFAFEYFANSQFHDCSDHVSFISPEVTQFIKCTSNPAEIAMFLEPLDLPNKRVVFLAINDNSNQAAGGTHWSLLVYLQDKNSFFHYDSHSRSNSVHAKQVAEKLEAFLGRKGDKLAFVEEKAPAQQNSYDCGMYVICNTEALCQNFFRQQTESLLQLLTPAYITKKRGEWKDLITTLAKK
TRAIL sens C8 – caspase-8 TRAIL sensitization. NB7+C8 cells + TRAIL, ATPlite viability luminescence. inhibition (viability loss, TRAIL sensitization), % at 10 µM. 360,000 tested, 1% active. AID 624354;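 active = compounds causing at least 50% loss of cell viability in the single-dose screen, relative to plate controls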
SENP7 inh – inhibitors of human SENP7 protease. recombinant SENP7, Z-RLRGG-aminoluciferin luminescence, 40 min. 330,000 tested, 1.5% active. inhibition, % at 5 µM. Q9BQF6;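 active = inhibition above about 50% at the single test dose, limit read from the data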
Target sequence (Q9BQF6 706-1050 limits assumed): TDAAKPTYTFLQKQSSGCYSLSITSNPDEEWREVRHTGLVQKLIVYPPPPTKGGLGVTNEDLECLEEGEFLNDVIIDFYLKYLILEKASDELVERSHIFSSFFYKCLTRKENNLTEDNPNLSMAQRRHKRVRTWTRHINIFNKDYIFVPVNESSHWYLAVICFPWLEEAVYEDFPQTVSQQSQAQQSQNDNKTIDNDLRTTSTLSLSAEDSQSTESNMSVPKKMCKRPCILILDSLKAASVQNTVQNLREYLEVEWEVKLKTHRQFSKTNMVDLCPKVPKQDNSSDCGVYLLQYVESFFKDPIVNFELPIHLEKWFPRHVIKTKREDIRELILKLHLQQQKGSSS
SENP8 block-2 – SENP8 (human) protease inhibition; Q96LD8; recombinant SENP8, Nedd8 substrate fluorescence; AID 602440; inhibition, % at 20 µM; 360,000 tested, 0.64% active; in the data active = inhibition mostly above about 40%, no sharp cut-off; inactive = mostly below about 27%
SENP6 block – inhibitors of human SENP6 protease; 330,000 tested, 1.8% active; AID 2599; Recombinant SENP6 catalytic domain, aminoluciferin luminescence; inhibition, % at 10 µM;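 active = inhibition above about 50% at the single tested dose, limit read from the data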
PPC-1+TRAIL kill – PPC-1 cancer cell killing with TRAIL present; PPC-1 cells + TRAIL, ATPLite viability luminescence; cell killing (% activity), % at 4 µM or 5 µM; 220,000 tested, 0.41% active; AID 1443;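 active = cell killing above 50% in the first pass at 4 µM, then a duplicate retest at 5 µM averaging 50% or more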
SENP8 confirm – confirmation of human SENP8 protease inhibitors; shares compounds with SENP7 inh; Recombinant SENP8, Z-RLRGG-aminoluciferin luminescence, 60 min; inhibition, % at 12.5 µM; 6,200 tested, 40% active; AID 488912;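 active = mean inhibition across replicates above about 50%, limit read from the data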
SENP6 conf – confirmation of human SENP6 protease inhibitors | recombinant SENP6, Z-RLRGG-aminoluciferin luminescence | inhibition, % at 12.5 µM | 6,200 tested, 58% active | AID 488915 | shares compounds with SENP7 inh
SENP7 conf – human SENP7 inhibition, confirmed; inhibition, % at 12.5 µM; shares compounds with SENP7 inh; 6,200 tested, 69% active; recombinant SENP7, Z-RLRGG-aminoluciferin luminescence, 40 min; AID 488917
Casp3 SENP sel – inhibits human caspase-3 in SENP selectivity test; shares compounds with SENP7 inh; purified caspase-3, Z-DEVD-aminoluciferin luminescence, 60 min; inhibition, % at 12.5 µM; 6,200 tested, 60% active; AID 488918;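 active = mean inhibition above about 50%, limit read from the data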
Luc interf – luminescence interference (SENP counter-screen); shares compounds with SENP7 inh; Pre-incubated SENP8/Z-RLRGG-aminoluciferin, luciferase luminescence interference; inhibition, % at 12.5 µM; 6,200 tested, 39% active;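 active = mean inhibition above about 50% when retested at one dose, limit read from the data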
A number is an active result; 0 = inactive; - = not tested or not shown.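 The calls were made as follows, unless noted: active = mean inhibition above about 50% in the one-dose retest (limit read from the data); inactive = the rest.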

SMILES	SENP8 block-1	TRAIL sens C8	SENP7 inh	SENP8 block-2	SENP6 block	PPC-1+TRAIL kill	SENP8 confirm	SENP6 conf	SENP7 conf	Casp3 SENP sel	Luc interf
CC(C)c1ccc(OCc2nc(-c3ccccn3)no2)c(Br)c1	67	0	69	0	85	0	74	82	93	63	70
COc1cc(OC)c(NC2=CC(=O)C(=O)c3ccccc32)cc1Cl	70	96	53	0	79	-	0	87	73	0	0
Cc1ccc(NC(=O)CNC(=O)c2cccc(C)c2)nc1	0	0	0	0	0	-	-	-	-	-	-
Cc1noc(C)c1C(=O)Nc1nc2ccc(Cl)cc2s1	95	0	94	0	96	-	92	96	101	93	66
CCCC(C)C(=O)Nc1ccc(Cl)cc1Cl (stereo unspecified)	0	0	0	0	0	0	-	-	-	-	-
O=S(=O)(c1ccc(SCCO)nc1)N1CCOCC1	0	0	0	0	0	-	-	-	-	-	-
COc1ccc2[nH]cc(/C=C/C(=O)c3ccccc3)c2c1	0	0	0	0	58	0	75	71	85	0	85
COC(=O)c1ccc(-n2c(C)cc(C(=O)CCl)c2C)cc1	0	0	0	0	0	0	-	-	-	-	-
Nc1cccc(-c2nc3ccc(C(=O)c4ccccc4)cc3[nH]2)c1	70.8	62.7	80.9	0	84.7	-	80.2	76.2	92.7	63.3	82.9
CNC(=S)N/N=C/c1ccc(-c2cccc(C(=O)O)c2)o1	0	0	0	0	0	0	-	-	-	-	-
Cc1ccc2nc(-c3ccc(O)c(O)c3)cn2c1	0	76	57	0	72	-	69	67	90	84	72
Brc1ccccc1-c1nc(-c2ccccc2)no1	95	-	98	-	97	0	0	99	103	94	91
COc1ccc(-n2nnnc2SCC(=O)Nc2nnc(C)s2)cc1OC	0	0	95	0	0	0	0	0	0	0	0
Cc1ccc(NC(=O)c2cc(-c3ccco3)on2)cc1	0	0	0	0	0	0	-	-	-	-	-
O=C1N(c2ccccc2)CCN1c1ccccc1	70	64	89	0	83	-	0	0	0	0	0
COc1ccc(-n2ncc3c(N4CCCCC4)ncnc32)cc1	93	89	98	0	96	-	95	98	103	96	95
COc1ccccc1NC(=O)CN1C(=O)CC(C)S(=O)(=O)c2ccccc21 (stereo unspecified)	0	0	0	0	0	-	-	-	-	-	-
COc1ccc(-n2nc3cc(C)c(N)c(Br)c3n2)cc1	0	0	0	0	62.9	0	0	0	53.2	0	0
CC(C)Cc1ccc(-c2cc3nc(NCC4CC4)ccn3n2)cc1	-	0	-	0	-	-	-	-	-	-	-
COc1ccc(N(C)S(=O)(=O)c2cccc(C(=O)N3CCN(S(=O)(=O)c4ccc(C)cc4)CC3)c2)cc1	0	0	0	0	0	-	-	-	-	-	-
CNC(=O)c1csc(-c2cccs2)n1	0	0	0	0	0	0	-	-	-	-	-
Cc1cc(NC(=O)c2sc3ccccc3c2O)no1	75	0	73	0	89	-	86	85	98	92	65
OCC[C@@H]1C[C@H](O)[C@@H](O)[C@]2(OCCc3cc(Cl)ccc32)O1	-	0	-	0	-	-	-	-	-	-	-
CCN(Cc1ccccc1)c1ccc(/C=C(\C#N)c2ccccn2)cc1	0	0	0	0	0	0	-	-	-	-	-
O=C(Nc1ccc(F)cc1)/C(Cl)=C/c1ccccc1	79	0	88	0	0	0	0	79	96	72	0
SMILES	SENP8 block-1	TRAIL sens C8	SENP7 inh	SENP8 block-2	SENP6 block	PPC-1+TRAIL kill	SENP8 confirm	SENP6 conf	SENP7 conf	Casp3 SENP sel	Luc interf
COc1ccc(C(=O)Nc2ccc3c(c2)OCCO3)cc1Br	56	0	61	0	72	-	0	0	80	54	0
Fc1ccc(-c2nnc(-c3ccc(F)cc3)o2)cc1	0	0	60	0	52	-	0	0	0	0	0
COc1ccc(S(=O)(=O)Nc2c(O)ccc3ccccc23)cc1OC	0	0	0	0	0	-	-	-	-	-	-
CCC(=O)Nc1ccc2oc(-c3cccc(C)c3)nc2c1	94	60	98	0	99	0	0	98	103	96	75
CN(CC(=O)OCC(=O)NC1CCCC1)S(=O)(=O)c1ccc(Cl)cc1	0	0	0	0	0	-	-	-	-	-	-
COc1ccccc1N1C(=O)c2cccc3cccc(c23)C1=O	0	0	0	0	0	-	-	-	-	-	-
COc1ccc(S(=O)(=O)N2CCCCCC2)cc1C(=O)N(C)CC(=O)Nc1ccccc1C(F)(F)F	0	0	0	0	0	-	-	-	-	-	-
CCC(=O)Nc1ccc(-c2nnc(-c3ccccc3)o2)cc1	0	0	75	0	72	0	0	0	0	0	0
CC(=O)c1sc(NC(=O)c2cccs2)nc1C	0	0	62.4	0	61.7	-	0	51.7	81.2	84.0	0
Nc1cccc2c(O)cccc12	0	0	0	0	68.0	-	0	0	0	0	0
COc1cc2c(C#N)c(N3CCN(C)CC3)nc(N)c2c(N)n1	0	0	55	0	59	0	0	0	0	0	0
Cc1ccccc1NC(=O)CSc1nnc(CNC(=O)c2ccco2)n1C	0	0	0	0	0	-	-	-	-	-	-
CCOc1cc(/C=N\NC(=O)c2ccc(NC(=O)C(C)(C)C)cc2)ccc1OC(=O)c1ccc(C)cc1	0	0	0	0	0	0	-	-	-	-	-
Clc1ncccc1OCc1ccccc1	0	0	0	0	0	-	-	-	-	-	-
COc1ccc(-c2nc3ccccc3c(=O)[nH]2)cc1	0	65.9	61.2	0	51.7	-	0	0	76.6	0	0
O=C(/C=C/c1cccs1)NNC(=O)c1ccccc1	0	0	0	0	0	-	-	-	-	-	-
Cc1ccc(C(=O)N2CCN(S(=O)(=O)c3ccc(Br)cc3)CC2)o1	0	0	0	0	0	-	-	-	-	-	-
Cc1cc(C)cc(C(=O)NC(=S)Nc2ccc3c(c2)OCCO3)c1	0	0	0	0	84	0	0	0	0	0	0
c1ccc(-c2noc(-c3ccc4ccccc4c3)n2)nc1	96	87	100	0	97	0	94	99	101	97	60
CCN(CC)c1ccc(/C=N/NC(=O)c2cnccn2)cc1	0	0	0	0	0	0	-	-	-	-	-
